Most compounds without a hit are left out; they make up all but 3.5% or so of the library.
mHTT-CaM PPI inh – inhibitors of human mutant huntingtin-calmodulin interaction. actives 3.6% (n = 190,000). AlphaScreen His-mHTT/GST-CaM binding, luminescence. AID 1671202. inhibition, % at 15 µM
Pf apPOL block – Pf-apPOL DNA polymerase inhibition | inhibition, % at 10 µM | Recombinant Pf-apPOL, molecular beacon fluorescence, 1.5 h | actives 0.25% (n = 210,000) | AID 1794808
Numbers stand for hits; 0 = inactive; - = no result shown. Rule as the data show it: active = inhibition above about 50%; inactive = the rest.

SMILES	mHTT-CaM PPI inh	Pf apPOL block
O=C(Nc1ccccc1)c1cccc(I)c1	0	0
CCOc1ccccc1NS(=O)(=O)c1ccc2[nH]c3c(c2c1)CCCC3	0	0
CCC(=O)N1CCC(c2nc(C)ccc2C(=O)N2CCCC2)CC1	0	0
COc1ccc(-n2ccn3cc(-c4ccccc4)nc3c2=O)cc1Cl	0	0
OCc1cn(-c2ccccc2)nc1-c1cccnc1	0	0
O=C1CCC[C@H]2C[C@H](NCc3ccc(F)cc3)CC[C@]23CCCN13	0	0
CCCCn1c2c(=O)[nH]c(=O)n(C)c2n2c(-c3c(F)cccc3Cl)nnc12	0	0
c1ccc(C2CCC(NCCc3c[nH]c4ccccc34)CC2)cc1 (stereo not drawn)	77	0
O=C(CCCc1ccccc1)Nc1cccc([N+](=O)[O-])c1	0	0
COc1ccc(C2=NN3C(C2)c2cc(OC)ccc2OC3c2cc(OC)c(OC)c(OC)c2)cc1 (stereo not drawn)	59	0
COc1ccccc1NC(=O)CN1C(=O)C2C3c4ccccc4C(c4ccccc43)C2C1=O (stereo not drawn)	0	0
COc1ccc(CCC(=O)Nc2ccc(SCC(=O)N3CCCC3)nn2)cc1	0	0
CCOC(=O)Oc1cc2oc(=O)sc2cc1Br	0	0
COc1ccc([C@H]2C[C@H](O)[C@@H](n3cc(C4CC4)nn3)CN2Cc2cccs2)cc1	94	0
COc1ccc(-n2nc(C(=O)NCC(=O)Nc3ccc(F)cc3)c3ccccc3c2=O)c(OC)c1	88.0	0
O=C(CN1C(=O)C2C3c4ccccc4C(c4ccccc43)C2C1=O)Nc1cccc(Cl)c1 (stereo not drawn)	100.3	0
O=c1[nH]c2ccc(Br)cc2c(-c2ccccc2)c1NS(=O)(=O)c1ccccc1	97.6	0
O=C1C(Nc2cccc(C(F)(F)F)c2)=C(N2CCCCC2)C(=O)c2ccccc21	99.0	0
O=C(Nc1ccc2c(c1)OCCO2)C1CN(S(=O)(=O)C2CC2)CC12CCCCC2 (stereo not drawn)	0	0
O=C(c1ccoc1)N1CCC(n2c(-c3ccco3)nc3cccnc32)C1 (stereo not drawn)	0	0
N#CC1=C(S)NC(O)(c2ccccc2)C([n+]2cccc3cc(Cl)ccc32)C1c1cccnc1 (stereo not drawn)	59	0
CC1=C(C#N)c2nc(N)c(C#N)c(C)c2/C1=C/c1ccc(O)cc1	64	0
Cc1cc(O)c(C(C)C)cc1NC(=O)c1ccc(Cl)cc1	0	0
OC(CN1CCN(c2ccc(Cl)cc2)CC1)c1ccc2c(c1)CCN2 (stereo not drawn)	0	0
COc1ccc(NS(=O)(=O)c2cccc(C(=O)Nc3cccc(C(=O)O)c3)c2)cc1	0	0
SMILES	mHTT-CaM PPI inh	Pf apPOL block
O=[N+]([O-])c1cc(CN2CCCCC2)c2cccnc2c1O	100	0
COc1ccc(-c2csc(Nc3ccc(C)c(C)c3)n2)cc1F	52	0
CC(=O)NCc1csc(C2CCCN(S(=O)(=O)c3ccc4c(c3)CCC4)C2)n1 (stereo not drawn)	0	0
Cc1cc2c(cc1C)N[C@]1(C[C@H]3CCCC(=O)N4CC[C@@H](C1)[C@@H]34)C(=NCc1ccccc1)N2	0	0
Nc1ccc(Oc2cccc(Oc3ccc(N)cc3)c2)cc1	52	0
CCCCC1=NN(C(=O)c2ccccc2Cl)C(O)(C(F)(F)F)C1 (stereo not drawn)	0	0
CCCC(C)C(=O)Nc1ccc(Br)cc1 (stereo not drawn)	0	0
Cc1noc(C2CN(C(=O)c3cccn3C)CC23CCOCC3)n1 (stereo not drawn)	0	0
O=C(C1CC1)N1CCc2cc(S(=O)(=O)Nc3ccc(F)c(Cl)c3)ccc21	0	0
Cc1ccc2nc(NC(=O)c3cncc(Br)c3)sc2c1	0	0
Cc1cccc(C(=O)Nc2c(C)nc3sccn3c2=O)c1	0	0
CC1=NN(c2ccccc2)C(=O)/C1=C\c1cc(C)n(-c2cccc([N+](=O)[O-])c2)c1C	0	0
Cc1ccc(N2COc3cc4c(cc3C2)OCO4)cc1C	0	0
O=C(Nc1ccccc1)N1CCn2cccc2C1Cc1ccccc1 (stereo not drawn)	0	0
Cc1ccc(Nc2nc(-c3ccc(F)cc3)cs2)cc1C	98	0
CCC(=O)Nc1cccc(-c2noc(C3CCN(C(=O)c4ccncc4)CC3)n2)c1	0	0
Cc1cccc(-n2c(SCc3ccc(Cl)cc3)nc3[nH]ncc3c2=O)c1	79	0
CC(=O)Nc1ccc(Cl)c2c1C(=O)c1ccccc1C2=O	0	0
CC(C)C1C(=O)N(Cc2cn(CCC3OCCCO3)nn2)CCS(=O)(=O)N1Cc1ccc(-c2ccc(F)cc2)cc1 (stereo not drawn)	69.7	0
CSc1nc(Cl)c(-c2ccccc2)c(Cl)n1	0	0
Cc1[nH]c2ccccc2c1SCCNC(=O)C(C)(C)Oc1ccc(Cl)cc1	98	0
Cc1ccc(C)c(CNC(=O)c2cc3n(n2)CCCN(Cc2ccccc2)C3=O)c1	0	0
CCc1cccc(C)c1NC(=O)C(C(C)C)N1C(=O)c2ccccc2C1=O (stereo not drawn)	0	0
CC(=O)c1cc(C#N)c(SCC(=O)c2ccc(O)c(O)c2)nc1C	88	0
O=C(O)c1cc(N2C(=O)/C(=C/c3ccc(Cl)cc3)C=C2c2ccccc2)ccc1O	74.0	0
SMILES	mHTT-CaM PPI inh	Pf apPOL block
COc1ccccc1NC(=O)c1c(NCc2ccncc2)sc2c1CCC(C)C2 (stereo not drawn)	100.0	0
CCOc1ccc2c(c1)sc(=NC(=O)c1cccc(N3C(=O)CCC3=O)c1)n2C	0	0
Fc1ccc(N2COc3cc4c(cc3C2)OCO4)cc1	0	0
Nc1nc2ccccc2n1Cc1ccc(Br)cc1	0	0
Oc1ccc(Cl)c(C(Nc2ccccn2)c2ccc3cccnc3c2O)c1 (stereo not drawn)	100	0
COc1ccccc1C=C1Oc2c(ccc3c2CN(c2ccc4c(c2)OCCO4)CO3)C1=O	0	0
COc1cccc(-c2nc(C3CCN(C(=O)Cc4cccc(F)c4)CC3)no2)c1	0	0
Cc1cc(O)c2c(c1)OC(=Cc1ccccc1)C2=O	53	0
Cc1cc(O)c2c(c1)OC(=Cc1ccc(Br)cc1)C2=O	0	0
Cc1ccc(/C=C2\Sc3ccccc3C2=O)cc1[N+](=O)[O-]	0	0
COc1ccc(-n2nc3c(c2NC(=O)c2ccc(OC(C)C)cc2)CS(=O)C3)cc1 (stereo not drawn)	0	0
CCOC(=O)C1CCN(C(=O)C2CCc3sc(C(=O)N4CCCCCC4)cc3C2)CC1 (stereo not drawn)	0	0
COc1cc(/C=C2/N=C(c3cccc([N+](=O)[O-])c3)OC2=O)cc(OC)c1OC	0	0
OC(COCCC1CC2CCC1C2)CN1CCN(Cc2ccc3c(c2)OCO3)CC1 (stereo not drawn)	0	0
Cc1ccc(C2=NN(C(=O)CN3CCOCC3)C(c3ccccc3F)C2)cc1 (stereo not drawn)	0	0
COc1cccc(CCC(=O)N2CCCN(C3CCN(Cc4ccccc4)C3=O)CC2)c1 (stereo not drawn)	0	0
CN(C)CCn1c2c(c3ccccc31)CCCn1nnnc1-2	56	0
COc1ccc(NC(=O)CN(c2ccc(Cl)cc2)S(C)(=O)=O)cc1Cl	0	0

Bioassay records deposited in PubChem BioAssay by University of Kansas High Throughput Screening Laboratory.
